PubChem BioAssay (Tox21)
Where “and” joins values, the source holds several entries; their conditions need not be identical. Equal values may be shown once. Inconclusive results are not listed. Entries that show only a call come without a potency. Some structures have more than one record in an assay (separate samples or runs), and their calls can disagree. Calls of active or inactive are those of the source. Unless noted, calls come from the whole dose curve; as a rule, active = well fitted curve in the direction sought with a large enough effect in the repeat runs; inconclusive = weak or mixed curves; inactive = no such curve, though single readings can be large; an effect the other way counts as inactive or inconclusive.

Key:
[1] = qHTS assay to identify small molecule antagonists of the glucocorticoid receptor (GR) signaling pathway - cell viability counter screen (AID 720693); note: nearly all actives have a fitted effect of over 55% in size
[2] = qHTS assay to identify small molecule antagonists of the androgen receptor (AR) signaling pathway - cell viability counter screen (AID 743033; note: nearly all actives have a fitted effect of over 45% in size; note: potency is the fitted concentration of half-maximal effect)
[3] = qHTS assay to identify small molecule antagonists of the androgen receptor (AR) signaling pathway using the MDA cell line - cell viability counter screen (AID 743041; note: nearly all actives have a fitted effect of over 45% in size; note: potency is the fitted concentration of half-maximal effect)
In short: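 qHTS viability read-out; MDA-kb2 AR-luc; R1881-stimulated; 16 h exposure at 37C, 0% CO2; CellTiter-Fluor, 30 min; fluorescence intensity.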

[4] = qHTS assay for identifying genotoxic compounds that show differential cytotoxicity against isogenic chicken DT40 cell lines with known DNA damage response pathways - wild type cell line (AID 743012); note: nearly all actives have a fitted effect of over 60% in size; note: potency is the fitted concentration of half-maximal effect
In short: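 CellTiter-Glo luminescence readout of viability in wild type DT40 cells after 40 h compound exposure at 37 C/5% CO2; 300 cells/well; reagent incubated 30 min at room temperature before reading.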

[5] = qHTS assay for identifying genotoxic compounds that show differential cytotoxicity against isogenic chicken DT40 cell lines with known DNA damage response pathways - Rev3 mutant cell line (AID 743014); note: nearly all actives have a fitted effect of over 55% in size; note: potency is the fitted concentration of half-maximal effect
[6] = qHTS assay for identifying genotoxic compounds that show differential cytotoxicity against isogenic chicken DT40 cell lines with known DNA damage response pathways - Rad54/Ku70 mutant cell line (AID 743015); note: nearly all actives have a fitted effect of over 60% in size; note: potency is the fitted concentration of half-maximal effect
[7] = target: Androgen receptor (Homo sapiens) (UniProt P10275); assay: qHTS assay to identify small molecule agonists of the androgen receptor (AR) signaling pathway using the MDA cell line (AID 743040; note: nearly all actives have a fitted effect of over 20% in size)
In short: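 Agonist activity is measured as luciferase luminescence in human MDA-kb2 cells whose MMTV reporter responds to both AR and GR. Compounds in DMSO incubate 16 h at 37C, 0% CO2, and ONE-Glo is read after 30 min.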

[8] = target: Androgen receptor (Homo sapiens) (UniProt P10275); assay: qHTS assay to identify small molecule antagonists of the androgen receptor (AR) signaling pathway (AID 743035; active = well fitted inhibition curve with a large enough effect in the signal ratio in the repeat runs, not every such curve was filed as active; the % refers to the signal ratio; note: potency is the fitted concentration of half-maximal effect)
In short: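 AR-bla HEK293 reporter cells; 4 h settle at 37C/5% CO2; compound + R1881 agonist, 16 h at 37C; LiveBLAzer B/G FRET substrate 2 h RT; fluorescence intensity read. qHTS format.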

[9] = target: Androgen receptor (Homo sapiens) (UniProt P10275); assay: qHTS assay to identify small molecule agonists of the androgen receptor (AR) signaling pathway (AID 743036; active = well fitted activation curve with a large enough effect in the signal ratio in the repeat runs, with a control signal flat, not every such curve was filed as active; the % refers to the signal ratio)
In short: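 Fluorescence from a beta-lactamase FRET substrate served as read-out in AR-UAS-bla GripTite HEK293 cells. Cells were treated with DMSO-dissolved compounds for 16 h at 37C, then with LiveBLAzer B/G substrate for 2 h at room temperature.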

[10] = target: Androgen receptor (Homo sapiens) (UniProt P10275); assay: qHTS assay to identify small molecule antagonists of the androgen receptor (AR) signaling pathway using the MDA cell line (AID 743042; note: potency is the fitted concentration of half-maximal effect; nearly all actives have a fitted effect of over 55% in size)
In short: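 MDA-kb2 cells (human breast carcinoma, stably carrying an MMTV-luciferase reporter responsive to AR and GR) were plated at 3,000 cells/well and preincubated 5 hr at 37C, then given compound plus R1881 agonist for 16 h. ONE-Glo luminescence was read.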

Chain of Androgen receptor (Homo sapiens) (P10275 whole entry, looked up): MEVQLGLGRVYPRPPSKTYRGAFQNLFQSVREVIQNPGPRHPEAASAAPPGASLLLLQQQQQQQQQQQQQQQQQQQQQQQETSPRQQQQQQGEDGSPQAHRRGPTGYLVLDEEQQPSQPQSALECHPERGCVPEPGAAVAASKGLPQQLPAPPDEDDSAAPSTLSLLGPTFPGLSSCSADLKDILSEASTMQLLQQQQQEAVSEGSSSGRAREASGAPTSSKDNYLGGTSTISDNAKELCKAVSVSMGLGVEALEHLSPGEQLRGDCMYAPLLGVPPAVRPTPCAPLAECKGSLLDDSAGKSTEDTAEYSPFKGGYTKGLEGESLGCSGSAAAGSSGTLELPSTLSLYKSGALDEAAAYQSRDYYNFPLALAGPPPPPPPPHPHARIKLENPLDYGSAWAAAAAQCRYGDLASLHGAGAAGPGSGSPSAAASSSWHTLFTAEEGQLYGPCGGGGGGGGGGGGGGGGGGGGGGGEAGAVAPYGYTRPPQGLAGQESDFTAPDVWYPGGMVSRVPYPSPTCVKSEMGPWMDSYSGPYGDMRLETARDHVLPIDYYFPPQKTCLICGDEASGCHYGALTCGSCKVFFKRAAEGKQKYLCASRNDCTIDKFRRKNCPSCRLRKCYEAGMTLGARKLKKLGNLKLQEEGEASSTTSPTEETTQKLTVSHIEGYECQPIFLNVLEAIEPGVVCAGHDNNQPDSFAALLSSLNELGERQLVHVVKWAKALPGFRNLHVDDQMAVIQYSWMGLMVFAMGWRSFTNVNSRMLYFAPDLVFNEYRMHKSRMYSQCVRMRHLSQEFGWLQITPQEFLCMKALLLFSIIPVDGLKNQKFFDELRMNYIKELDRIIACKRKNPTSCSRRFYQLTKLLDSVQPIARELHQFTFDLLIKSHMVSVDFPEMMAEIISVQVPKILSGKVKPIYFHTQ

COc1ccc2[nH]cc(CCN(C(C)C)C(C)C)c2c1
Potency [1]: inactive | Potency [2]: inactive | Potency [3]: inactive

C=CC(=O)[O][Sn]([CH2]CCC)([CH2]CCC)[CH2]CCC
Potency [4]: 0.864 µM (active) | Potency [5]: 0.864 µM (active) | Potency [6]: 0.686 µM (active) | Potency [2]: 1.23 µM (active) | outcome [7]: inactive | Potency [3]: 2.17 µM (active)

CCCCCCCCCCCCCCn1cc[n+](C)c1
Potency [4]: 217 nM (active) and 241 nM (active) and inactive | Potency [5]: 109 nM (active) and 152 nM (active) and inactive | Potency [6]: 122 nM (active) and 135 nM (active) and inactive

C=CCBr
Potency [4]: inactive | Potency [5]: inactive | Potency [6]: inactive | Potency [2]: inactive | Potency [3]: inactive

CO/N=C(/C1=NOCCO1)c1ccccc1Oc1ncnc(Oc2ccccc2Cl)c1F
Potency [4]: 0.0306 µM (active) | Potency [5]: 0.0544 µM (active) | Potency [6]: 0.0153 µM (active) | Potency [2]: 6.91 µM (active) | Potency [3]: 30.6 µM (active)

Fc1ccc(C(OCCN2CCN(CCCc3ccccc3)CC2)c2ccc(F)cc2)cc1
Potency [4]: 2.11 µM (active) | Potency [5]: 2.11 µM (active) | Potency [6]: 3.76 µM (active) | Potency [2]: 21.3 µM (active) | Potency [8]: 15.1 µM (active) | outcome [9]: inactive | outcome [7]: inactive | Potency [3]: 21.1 µM (active) | Potency [10]: 16.8 µM (active)

c1ccc2c(c1)cc1ccc3cccc4ccc2c1c34
Potency [4]: inactive | Potency [5]: inactive | Potency [6]: inactive

ClSC(Cl)(Cl)Cl
Potency [4]: inactive | Potency [5]: inactive | Potency [6]: inactive | Potency [2]: inactive | Potency [3]: inactive

Clc1ccc(C(Cl)(Cl)Cl)cc1Cl
Potency [4]: inactive | Potency [5]: inactive | Potency [6]: inactive | Potency [2]: inactive | Potency [3]: inactive

Nc1cc(Cl)ccc1Cl
Potency [4]: inactive | Potency [5]: inactive | Potency [6]: inactive | Potency [2]: inactive | Potency [3]: inactive

N#CSCc1ccccc1
Potency [4]: inactive | Potency [5]: inactive | Potency [6]: inactive | Potency [2]: inactive | Potency [3]: inactive

Cc1ccn2nc(S(=O)(=O)Nc3c(F)cccc3F)nc2n1
Potency [4]: inactive | Potency [5]: inactive | Potency [6]: inactive | Potency [2]: inactive | Potency [3]: inactive

C[C@H]1[C@H](c2ccc(Cl)cc2)SC(=O)N1C(=O)NC1CCCCC1
Potency [1]: inactive | Potency [2]: inactive | outcome [9]: inactive | outcome [7]: inactive | Potency [3]: inactive

Nc1ccc(N=Nc2ccccc2)cc1
Potency [4]: 61.1 µM (active) | Potency [5]: 61.1 µM (active) | Potency [6]: 56.1 µM (active)

CSC(=O)c1c(C(F)F)nc(C(F)(F)F)c(C(=O)SC)c1CC(C)C
Potency [4]: 34.2 µM (active) | Potency [5]: 27.1 µM (active) | Potency [6]: 30.5 µM (active) | Potency [2]: inactive | Potency [3]: inactive

CC(=O)[O-].CC(=O)[O-].[Co+2]
Potency [4]: inactive | Potency [5]: inactive | Potency [6]: inactive | Potency [2]: inactive | Potency [3]: inactive

CCNS(=O)(=O)C(F)(F)C(F)(F)C(F)(F)C(F)(F)C(F)(F)C(F)(F)C(F)(F)C(F)(F)F
Potency [1]: inactive | Potency [2]: inactive | outcome [9]: inactive | outcome [7]: inactive | Potency [3]: inactive

CCOP(=S)(OCC)Oc1cc(C)nc(N(CC)CC)n1
Potency [4]: 27.3 µM (active) | Potency [5]: 27.3 µM (active) | Potency [6]: 27.3 µM (active) | Potency [8]: inactive | outcome [9]: inactive | outcome [7]: inactive | Potency [3]: inactive

CN1CCc2cc(Cl)c(O)cc2[C@H]2c3ccccc3CC[C@@H]21
Potency [3]: inactive

O=C(N[C@@H]1N=C(c2ccccc2F)c2cccc3c2N(CC3)C1=O)c1cc2ccccc2[nH]1
Potency [5]: inactive | Potency [6]: 21.1 µM (active) | Potency [2]: inactive | Potency [3]: inactive

ClCBr
Potency [4]: inactive | Potency [5]: inactive | Potency [6]: inactive | Potency [3]: inactive

C#CCC1=C(C)C(OC(=O)C2C(C=C(C)C)C2(C)C)CC1=O (centres undefined)
Potency [4]: 19.2 µM (active) | Potency [5]: 30.4 µM (active) | Potency [6]: 30.4 µM (active) | Potency [3]: inactive

CC(=O)C(Cl)C(=O)N(C)C (centres undefined)
Potency [5]: 24.3 µM (active) | Potency [6]: 61.1 µM (active) | Potency [3]: inactive

Cc1cccc(Cc2cnc[nH]2)c1C
Potency [6]: inactive | Potency [2]: inactive | Potency [3]: inactive

S=C=NCCc1ccccc1
Potency [4]: inactive | Potency [6]: inactive | Potency [2]: inactive | Potency [8]: inactive | outcome [7]: inactive | Potency [3]: inactive
